Shown is part of a subset that was picked to be rich in hits.
nsP2pro primary = inhibitors of chikungunya virus nsP2 protease. FRET peptide cleavage, nsP2pro, fluorescence 1 h. Q8JUX6. Potency, µM (doses to about 24.9 µM), for the others: at the highest dose activity change, negative = inhibition, usual class: inhibitors. actives 1.1% (n = 31,000); note: nearly all actives have a fitted effect of over 60% in size
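Enzyme 150 nM, substrate 2.5 uM (both final); Tris-HCl 10 mM pH 8.0 + 0.01% Tween 20; cpd up to 25 uM, 7 pts; 15 min preinc., 1 h RT; fluorescence ex 525/em 598.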
nsP2 cell sec = inhibits CHIKV nsP2 protease in cells | shares compounds with nsP2pro primary | cell-based CHIKV nsP2 protease reporter assay | Potency, µM (highest dose often 51.1 µM), without a hit: at the top dose activity change, negative = inhibition, most hits filed as inhibitors | actives 10% (n = 450) | AID 1964100; note: nearly all actives have a fitted effect of over 70% in size
CHIKV NSP2 FL = inhibits full-length CHIKV NSP2 enzyme | Potency, µM (highest dose often 50.7 µM), inactives show top-dose activity change, negative = inhibition, usual class: inhibitors | Full-length CHIKV NSP2 protease enzymatic counterscreen | actives 39% (n = 410) | shares compounds with nsP2pro primary | AID 1964101; note: nearly all actives have a fitted effect of over 65% in size
Furin counterscr = human furin inhibition, counterscreen for nsP2pro inhibitors | Potency, µM (titrated, usually from 50.6 µM), inactives show top-dose activity change, negative = inhibition, most hits filed as inhibitors | actives 6% (n = 410) | AID 1964102 | shares compounds with nsP2pro primary | Recombinant human furin enzymatic counterscreen, fluorogenic substrate
nsP2 NS23 pep = blocks CHIKV nsP2 protease cleavage of endogenous NS2/3 peptide | shares compounds with nsP2pro primary | Purified CHIKV nsP2 protease, endogenous NS2/3 peptide cleavage | Potency, µM (top dose mostly 51 µM), for the others: at the top dose activity change, negative = inhibition, usual class: inhibitors | actives 34% (n = 410) | AID 1964103; note: nearly all actives have a fitted effect of over 55% in size
Papain counter = selectivity counter-screen for CHIKV nsP2 protease inhibitors: papain | Potency, µM (highest dose often 51 µM), inactives show top-dose activity change, negative = inhibition, actives largely listed as inhibitors | shares compounds with nsP2pro primary | purified papain protease activity, enzymatic inhibition | actives 5% (n = 410)
Target sequence (P00784 whole entry, looked up): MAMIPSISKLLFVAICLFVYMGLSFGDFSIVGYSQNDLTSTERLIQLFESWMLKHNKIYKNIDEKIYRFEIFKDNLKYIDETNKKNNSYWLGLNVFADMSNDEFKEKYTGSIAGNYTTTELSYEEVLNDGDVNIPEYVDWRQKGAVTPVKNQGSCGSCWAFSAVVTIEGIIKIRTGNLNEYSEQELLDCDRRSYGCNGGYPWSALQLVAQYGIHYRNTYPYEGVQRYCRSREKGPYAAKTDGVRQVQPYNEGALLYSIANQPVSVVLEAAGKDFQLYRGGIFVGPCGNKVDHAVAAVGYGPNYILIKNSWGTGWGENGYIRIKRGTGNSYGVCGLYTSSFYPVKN
nsP2pro conf qHTS = confirmation of CHIKV nsP2 protease inhibitors. shares compounds with nsP2pro primary. CHIKV nsP2 protease enzymatic activity, qHTS. Potency, µM (titrated, usually from 25.5 µM), without a hit: at the highest dose activity change, negative = inhibition, usual class: inhibitors. actives 43% (n = 410). AID 1964105; note: nearly all actives have a fitted effect of over 75% in size
HCV NS3 counter = inhibits HCV NS3/4A protease in an nsP2pro selectivity counterscreen; shares compounds with nsP2pro primary; HCV NS3/4A protease biochemical counterscreen; Potency, µM (titrated, usually from 50.9 µM), actives largely listed as inhibitors; actives 20% (n = 410); note: nearly all actives have a fitted effect of over 55% in size
Starred values were filed as active, the others as inactive; i = inactive; ? = inconclusive; ! = a repeat was not active; [ ] = another dose, or the depositor's remark. Calls come from the whole dose curve. % is set by controls: 0 for no effect and ±100 for the full control effect; potency is the fitted concentration of half-maximal effect.

SMILES	nsP2pro primary	others
Cc1cccc(/C=N/Nc2cc(N3CCOCC3)nc(OCCc3ccccn3)n2)c1	5.5%
CCN1C(C)(C)CC(Oc2ccc(C(=O)Nc3ccc(NC(=O)Nc4cc(C(C)(C)C)on4)cc3)nc2)CC1(C)C	12.6%
c1nc2nc(Nc3ccc(N4CCOCC4)cc3)nc(NC3CCCCC3)c2[nH]1	96.3%[10 µM]
CC(=O)OC1CC(O)C2(C)C(CC(OC(C)=O)C3(C)C2CCC2(C)C(c4ccoc4)C(=O)C4OC423)C1(C)C (stereo not drawn)	?	nsP2 cell sec=11.7%[17.6 µM];CHIKV NSP2 FL=-18.0%[17.3 µM];Furin counterscr=-9.3%[17.3 µM];nsP2 NS23 pep=-8.8%[17.2 µM];Papain counter=-12.5%[17.2 µM];nsP2pro conf qHTS=-27.9%[8.62 µM];HCV NS3 counter=i
C/C(=C\CO)CC/C=C(\C)C(=O)O[C@@H]1O[C@H](CO)[C@@H](O)[C@H](O)[C@H]1O	2.1%
Cc1ccc(CN(C)c2ncnc3ccc(-c4ccc(CO)o4)cc23)o1	-25.7%
COc1cc(C(=O)O)cc(OC)c1O	?	nsP2 cell sec=-3.7%;CHIKV NSP2 FL=?;Furin counterscr=-2.1%;nsP2 NS23 pep=i;Papain counter=-5.6%;nsP2pro conf qHTS=2.0%;HCV NS3 counter=i
OCC1OC(Oc2cc(O)c3c(c2)OC(c2ccc(O)cc2)C(O)C3)C(O)C1O (stereo not drawn)	-3.6%[10 µM]
COc1cc(/C=C/C(=O)O)ccc1O	13.3%
COc1cc(/C=C2\CC[C@H]3COC[C@@H](c4cc(F)c(F)c(F)c4)N3C2=O)ccc1-n1cnc(C)c1	88.6%
C/C=C(\C)C(=O)O[C@H]1[C@@H](O[C@]2(COC(=O)CC(C)C)O[C@H](COC(=O)C(C)CC)[C@@H](OC(C)=O)[C@@H]2O)O[C@H](COC(C)=O)[C@@H](O)[C@@H]1O (stereo partly drawn)	1.1%[10 µM]
C[C@H]1CC[C@@]2(O)C(C)(C)[C@@H]3CC[C@@]2(C)[C@H]1C3	-11.1%
CC1(C)C2CCC1(C)C(OC(=O)C(O)(CC(=O)O)CC(=O)O)C2 (stereo not drawn)	42.2%
COc1ccc(-c2nc3ccc(OC)cc3s2)cc1	1.0%
COC(=O)CC(O)C1OC(c2ccccc2)C(O)C1O (stereo not drawn)	39.4%
CCC1(C(=O)O)CCCCC(=O)N1 (stereo not drawn)	3.7%
CCC(C)C(N)C1=NC(C(=O)N[C@@H](CC(C)C)C(=O)N[C@H](CCC(=O)O)C(=O)N[C@H](C(=O)N[C@H]2CCCCNC(=O)[C@H](CC(N)=O)NC(=O)[C@@H](CC(=O)O)NC(=O)[C@H](Cc3cnc[nH]3)NC(=O)[C@@H](Cc3ccccc3)NC(=O)[C@H]([C@@H](C)CC)NC(=O)[C@@H](CCCN)NC2=O)[C@@H](C)CC)CS1 (stereo partly drawn)	0.216µM*!	nsP2 cell sec=11.7%[17.6 µM];CHIKV NSP2 FL=0.142µM*;Furin counterscr=7.98µM*;nsP2 NS23 pep=1.13µM*;Papain counter=3.18µM*;nsP2pro conf qHTS=0.219µM*;HCV NS3 counter=7.98µM*
O=C(Nc1ccccc1F)C1CN(C2CCCC2)C(=O)N1 (stereo not drawn)	-0.9%[39.2 µM]
O=C(NCC1CN(Cc2cccc(O)c2)CC12CN(c1ccccc1)C2)c1ccccc1 (stereo not drawn)	-7.4%[39.2 µM]
CN(C)[C@H]1CCN(c2cccc(Nc3nn4c(=O)c5ccccc5nc4s3)c2)C1	i
COc1cc(C(=O)O)ccc1OC1OC(CO)C(O)C(O)C1O (stereo not drawn)	-3.4%
N#CC1=C2SCN(C3CCCCC3)CN2C(=O)CC1c1ccc(Cl)cc1 (stereo not drawn)	72.1%
O=C(NCc1cccs1)c1ccc(Cn2c(SCc3ccc(F)cc3)nc3cccnc32)cc1	22.8%
O=C(Nc1ccccc1)N1CCCC(C(=O)N2CCC(N3CCOCC3=O)CC2)C1 (stereo not drawn)	-6.0%
Clc1ccc(N2C[C@H]3CC[C@@H](C2)N3)nn1	4.95µM*	nsP2 cell sec=1.2%;CHIKV NSP2 FL=4.11µM*;Furin counterscr=?;nsP2 NS23 pep=14.6µM*;Papain counter=?;nsP2pro conf qHTS=3.57µM*;HCV NS3 counter=i
SMILES	nsP2pro primary	others
CCCCCn1cc(C(=O)Oc2cccc3cccnc23)c2ccccc21	3.5%
COCCCNCC1COc2ccccc2O1 (stereo not drawn)	-10.9%
CC(=O)NCCCC(=O)N1CCC2(CC1)CN(S(C)(=O)=O)Cc1ccccc1O2	-16.3%
Nc1cc(-c2ccncc2)c[nH]c1=O	3.51µM*	nsP2 cell sec=3.4%;CHIKV NSP2 FL=?;Furin counterscr=-7.4%;nsP2 NS23 pep=?;Papain counter=-11.6%;nsP2pro conf qHTS=?;HCV NS3 counter=i
CCC(=O)NC(c1ccc(C)cc1)c1cc([N+](=O)[O-])c2cccnc2c1O (stereo not drawn)	i
O[C@@H](CNC[C@H](O)[C@H]1CCc2cc(F)ccc2O1)[C@@H]1CCc2cc(F)ccc2O1	-1.6%
Cc1c(Cl)c(OCC(=O)N2CCN(C)CC2)nc2sc(C(=O)NC3CC3)c(N)c12	-9.1%

Compound activity: PubChem, National Center for Advancing Translational Sciences (NCATS)
